In ChEMBL document CHEMBL2218924, “A broad activity screen in support of a chemogenomic map for kinase signalling research and drug discovery” (Biochem J, 2013) one finds residual activity data, which are given here for nine compounds.

Assay [1] concerns the target Tyrosine-protein kinase Fer (Homo sapiens) (UniProt P16591). As to conditions: at 10 µM.
For assay [2], the target named is Tyrosine-protein kinase Fgr (Homo sapiens) (UniProt P09769). The following applies: at 1 µM.
Assay [3] shares this target. The following applies: at 10 µM.
Assay [4] deals with Vascular endothelial growth factor receptor 1 (Homo sapiens) (UniProt P17948). The following applies: at 1 µM.
The target is the same in assay [5]. The following applies: at 10 µM.
In assay [6] the target is Receptor-type tyrosine-protein kinase FLT3 (Homo sapiens) (UniProt P36888). As to conditions: at 1 µM.
Assay [7] shares this target. The following applies: at 10 µM.
Assay [8] has as its target Vascular endothelial growth factor receptor 3 (Homo sapiens) (UniProt P35916). The following applies: at 1 µM.
The target is the same in assay [9]. As to conditions: at 10 µM.
In assay [10] the target is Macrophage colony-stimulating factor 1 receptor (Homo sapiens) (UniProt P07333). The following applies: at 1 µM.
For assay [11] the target is unchanged. The following applies: at 10 µM.
Assay [12] addresses Tyrosine-protein kinase Fyn (Homo sapiens) (UniProt P06241). The following applies: at 1 µM.
For assay [13] the target is unchanged. As to conditions: at 10 µM.
The target of assay [14] is T1, Mitogen-activated protein kinase kinase kinase kinase 2 (Homo sapiens) (UniProt Q12851).
T1 sequence (whole entry): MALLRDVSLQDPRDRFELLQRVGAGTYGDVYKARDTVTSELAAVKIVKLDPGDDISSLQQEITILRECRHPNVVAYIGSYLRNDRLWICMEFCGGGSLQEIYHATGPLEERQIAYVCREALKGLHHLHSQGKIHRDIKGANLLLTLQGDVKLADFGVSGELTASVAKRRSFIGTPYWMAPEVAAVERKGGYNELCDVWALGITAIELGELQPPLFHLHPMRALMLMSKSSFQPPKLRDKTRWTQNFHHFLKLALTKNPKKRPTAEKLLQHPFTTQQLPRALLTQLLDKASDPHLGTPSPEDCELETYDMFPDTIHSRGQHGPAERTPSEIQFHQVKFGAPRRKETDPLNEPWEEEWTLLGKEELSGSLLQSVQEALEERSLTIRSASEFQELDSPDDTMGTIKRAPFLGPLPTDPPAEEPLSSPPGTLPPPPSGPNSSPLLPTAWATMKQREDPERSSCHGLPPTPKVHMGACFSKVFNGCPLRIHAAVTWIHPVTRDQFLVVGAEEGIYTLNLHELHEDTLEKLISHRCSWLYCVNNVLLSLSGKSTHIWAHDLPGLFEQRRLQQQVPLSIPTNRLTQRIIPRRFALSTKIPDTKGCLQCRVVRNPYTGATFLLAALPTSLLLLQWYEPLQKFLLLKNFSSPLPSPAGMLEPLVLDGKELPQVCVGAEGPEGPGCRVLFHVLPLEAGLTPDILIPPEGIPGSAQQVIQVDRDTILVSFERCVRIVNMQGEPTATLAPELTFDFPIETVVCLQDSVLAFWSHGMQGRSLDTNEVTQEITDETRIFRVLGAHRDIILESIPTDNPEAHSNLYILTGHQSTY
The following applies: at 1 µM.

Assay [15] deals with T1, Mitogen-activated protein kinase kinase kinase kinase 2 (Homo sapiens). The following applies: at 10 µM.
The target of assay [16] is G protein-coupled receptor kinase 5 (Homo sapiens) (UniProt P34947). The following applies: at 10 µM.
Assay [17] addresses T2, Rhodopsin kinase GRK7 (Homo sapiens) (UniProt Q8WTQ7).
T2 sequence (whole entry): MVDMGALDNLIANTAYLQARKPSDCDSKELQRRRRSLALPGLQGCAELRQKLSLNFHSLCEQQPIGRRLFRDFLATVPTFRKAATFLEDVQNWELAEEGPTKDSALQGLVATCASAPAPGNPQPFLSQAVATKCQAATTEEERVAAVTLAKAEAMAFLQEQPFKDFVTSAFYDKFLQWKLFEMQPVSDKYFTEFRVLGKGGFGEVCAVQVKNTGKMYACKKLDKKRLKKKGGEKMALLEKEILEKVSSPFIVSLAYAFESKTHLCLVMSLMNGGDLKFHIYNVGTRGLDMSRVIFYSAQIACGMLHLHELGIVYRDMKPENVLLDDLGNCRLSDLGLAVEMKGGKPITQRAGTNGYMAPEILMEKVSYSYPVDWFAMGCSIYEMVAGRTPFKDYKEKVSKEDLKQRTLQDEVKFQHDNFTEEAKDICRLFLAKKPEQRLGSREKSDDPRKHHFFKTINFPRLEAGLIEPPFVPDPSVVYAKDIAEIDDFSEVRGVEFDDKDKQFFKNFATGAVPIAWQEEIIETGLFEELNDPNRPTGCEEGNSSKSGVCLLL
The following applies: at 1 µM.

For assay [18], the target named is Tyrosine-protein kinase Fes/Fps (Homo sapiens) (UniProt P07332). As to conditions: at 1 µM.
The target is the same in assay [19]. As to conditions: at 10 µM.
Assay [20] addresses G protein-coupled receptor kinase 6 (Homo sapiens) (UniProt P43250). The following applies: at 10 µM.

Chain of Receptor-type tyrosine-protein kinase FLT3 (Homo sapiens) (P36888 whole entry): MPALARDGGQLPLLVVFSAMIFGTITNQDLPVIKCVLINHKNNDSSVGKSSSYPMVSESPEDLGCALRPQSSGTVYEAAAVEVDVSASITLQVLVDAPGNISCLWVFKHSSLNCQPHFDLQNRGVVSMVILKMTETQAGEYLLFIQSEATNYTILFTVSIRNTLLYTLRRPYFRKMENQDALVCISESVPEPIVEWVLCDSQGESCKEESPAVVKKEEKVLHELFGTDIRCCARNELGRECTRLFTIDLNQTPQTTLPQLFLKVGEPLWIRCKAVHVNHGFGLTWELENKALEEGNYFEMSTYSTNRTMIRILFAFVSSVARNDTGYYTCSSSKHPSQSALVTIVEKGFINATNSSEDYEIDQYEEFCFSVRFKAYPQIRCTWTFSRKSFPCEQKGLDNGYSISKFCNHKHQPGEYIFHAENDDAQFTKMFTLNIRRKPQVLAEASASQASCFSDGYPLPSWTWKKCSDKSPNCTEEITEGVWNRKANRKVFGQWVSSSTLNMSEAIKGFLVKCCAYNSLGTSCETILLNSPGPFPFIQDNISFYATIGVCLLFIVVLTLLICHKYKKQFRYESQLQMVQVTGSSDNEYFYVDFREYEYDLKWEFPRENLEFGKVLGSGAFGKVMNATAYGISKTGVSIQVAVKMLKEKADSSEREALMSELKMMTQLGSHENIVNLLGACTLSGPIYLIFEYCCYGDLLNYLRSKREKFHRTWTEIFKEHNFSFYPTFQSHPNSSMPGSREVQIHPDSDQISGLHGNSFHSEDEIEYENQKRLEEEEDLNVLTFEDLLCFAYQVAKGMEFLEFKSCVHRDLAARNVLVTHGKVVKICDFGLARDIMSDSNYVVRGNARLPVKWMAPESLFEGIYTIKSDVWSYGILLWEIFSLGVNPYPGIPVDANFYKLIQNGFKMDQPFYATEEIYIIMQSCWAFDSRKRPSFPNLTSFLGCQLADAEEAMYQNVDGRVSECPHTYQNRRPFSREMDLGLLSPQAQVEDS
Chain of Vascular endothelial growth factor receptor 3 (Homo sapiens) (P35916 whole entry): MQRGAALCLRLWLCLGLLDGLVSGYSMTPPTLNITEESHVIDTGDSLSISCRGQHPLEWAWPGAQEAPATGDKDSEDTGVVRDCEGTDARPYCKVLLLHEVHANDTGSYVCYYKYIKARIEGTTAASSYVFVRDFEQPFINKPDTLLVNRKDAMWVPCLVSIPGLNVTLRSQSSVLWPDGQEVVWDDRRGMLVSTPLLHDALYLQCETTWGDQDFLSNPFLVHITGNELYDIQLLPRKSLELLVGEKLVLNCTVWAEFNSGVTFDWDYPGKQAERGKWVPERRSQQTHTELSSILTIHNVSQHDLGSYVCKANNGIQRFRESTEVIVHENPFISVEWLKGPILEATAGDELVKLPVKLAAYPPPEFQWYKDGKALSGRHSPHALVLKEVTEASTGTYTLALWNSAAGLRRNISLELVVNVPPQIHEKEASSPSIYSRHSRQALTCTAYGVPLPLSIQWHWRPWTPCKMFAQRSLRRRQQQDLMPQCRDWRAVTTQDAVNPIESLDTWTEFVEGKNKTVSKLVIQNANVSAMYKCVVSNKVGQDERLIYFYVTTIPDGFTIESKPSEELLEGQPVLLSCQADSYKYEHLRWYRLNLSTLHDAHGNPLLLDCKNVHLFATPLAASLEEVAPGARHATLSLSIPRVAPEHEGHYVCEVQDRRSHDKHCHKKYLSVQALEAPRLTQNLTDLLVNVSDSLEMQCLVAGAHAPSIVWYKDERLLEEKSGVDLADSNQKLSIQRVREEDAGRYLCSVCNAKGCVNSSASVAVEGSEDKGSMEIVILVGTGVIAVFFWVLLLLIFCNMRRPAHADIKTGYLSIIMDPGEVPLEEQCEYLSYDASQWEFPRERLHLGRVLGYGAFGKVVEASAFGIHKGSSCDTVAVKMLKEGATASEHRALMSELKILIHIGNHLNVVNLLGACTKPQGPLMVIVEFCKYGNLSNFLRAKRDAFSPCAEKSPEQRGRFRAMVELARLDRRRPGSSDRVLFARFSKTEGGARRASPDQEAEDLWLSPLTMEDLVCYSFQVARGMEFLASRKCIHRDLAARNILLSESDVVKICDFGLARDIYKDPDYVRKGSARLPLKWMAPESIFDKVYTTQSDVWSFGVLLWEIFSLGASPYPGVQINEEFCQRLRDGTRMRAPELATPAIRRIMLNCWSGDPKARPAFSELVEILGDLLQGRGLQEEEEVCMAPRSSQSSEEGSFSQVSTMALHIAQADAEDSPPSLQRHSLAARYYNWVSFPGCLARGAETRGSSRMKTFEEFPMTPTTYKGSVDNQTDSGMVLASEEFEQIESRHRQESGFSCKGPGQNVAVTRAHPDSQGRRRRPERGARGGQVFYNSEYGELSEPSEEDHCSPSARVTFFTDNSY
Chain of Macrophage colony-stimulating factor 1 receptor (Homo sapiens) (P07333 whole entry): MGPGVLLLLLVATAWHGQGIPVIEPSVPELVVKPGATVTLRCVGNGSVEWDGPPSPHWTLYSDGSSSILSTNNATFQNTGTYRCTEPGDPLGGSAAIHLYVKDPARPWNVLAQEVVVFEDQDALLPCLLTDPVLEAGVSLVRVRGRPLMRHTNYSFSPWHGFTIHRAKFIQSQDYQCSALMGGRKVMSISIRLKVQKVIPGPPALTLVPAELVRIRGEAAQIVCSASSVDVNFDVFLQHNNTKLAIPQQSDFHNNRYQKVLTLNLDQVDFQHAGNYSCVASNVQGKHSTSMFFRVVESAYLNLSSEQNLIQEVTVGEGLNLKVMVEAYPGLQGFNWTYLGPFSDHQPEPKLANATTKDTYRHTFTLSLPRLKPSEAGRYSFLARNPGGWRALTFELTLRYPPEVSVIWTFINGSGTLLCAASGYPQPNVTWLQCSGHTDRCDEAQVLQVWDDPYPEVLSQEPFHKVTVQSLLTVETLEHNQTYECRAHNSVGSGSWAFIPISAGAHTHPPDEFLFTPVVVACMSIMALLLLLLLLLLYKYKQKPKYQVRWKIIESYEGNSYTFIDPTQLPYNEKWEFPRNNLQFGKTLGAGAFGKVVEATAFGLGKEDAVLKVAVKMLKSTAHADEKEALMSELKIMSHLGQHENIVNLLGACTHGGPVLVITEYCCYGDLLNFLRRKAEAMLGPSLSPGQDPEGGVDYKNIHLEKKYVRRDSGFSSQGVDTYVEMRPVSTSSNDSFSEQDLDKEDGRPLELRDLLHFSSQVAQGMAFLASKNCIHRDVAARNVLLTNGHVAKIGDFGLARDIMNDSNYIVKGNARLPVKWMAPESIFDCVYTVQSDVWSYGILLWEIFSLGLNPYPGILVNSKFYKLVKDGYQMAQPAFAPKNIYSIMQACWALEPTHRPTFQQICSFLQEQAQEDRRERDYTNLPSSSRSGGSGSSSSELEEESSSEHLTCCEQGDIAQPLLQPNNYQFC
Chain of G protein-coupled receptor kinase 5 (Homo sapiens) (P34947 whole entry, looked up): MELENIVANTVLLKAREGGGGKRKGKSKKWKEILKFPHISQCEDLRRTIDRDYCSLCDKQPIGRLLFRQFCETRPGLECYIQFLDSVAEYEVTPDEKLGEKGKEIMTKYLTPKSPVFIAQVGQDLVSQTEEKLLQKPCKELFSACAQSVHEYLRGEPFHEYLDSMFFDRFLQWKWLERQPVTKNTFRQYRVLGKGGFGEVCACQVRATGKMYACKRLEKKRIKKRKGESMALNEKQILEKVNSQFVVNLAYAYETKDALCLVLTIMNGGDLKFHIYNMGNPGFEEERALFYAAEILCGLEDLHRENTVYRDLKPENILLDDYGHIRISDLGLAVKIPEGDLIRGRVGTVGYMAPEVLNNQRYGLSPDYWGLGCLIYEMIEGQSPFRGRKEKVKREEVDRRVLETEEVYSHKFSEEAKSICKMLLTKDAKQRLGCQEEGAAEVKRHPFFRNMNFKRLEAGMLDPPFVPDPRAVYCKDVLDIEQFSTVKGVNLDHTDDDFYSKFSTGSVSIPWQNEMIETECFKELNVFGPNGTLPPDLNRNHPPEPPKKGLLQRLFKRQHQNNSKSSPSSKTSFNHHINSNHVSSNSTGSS
Chain of Tyrosine-protein kinase Fes/Fps (Homo sapiens) (P07332 whole entry): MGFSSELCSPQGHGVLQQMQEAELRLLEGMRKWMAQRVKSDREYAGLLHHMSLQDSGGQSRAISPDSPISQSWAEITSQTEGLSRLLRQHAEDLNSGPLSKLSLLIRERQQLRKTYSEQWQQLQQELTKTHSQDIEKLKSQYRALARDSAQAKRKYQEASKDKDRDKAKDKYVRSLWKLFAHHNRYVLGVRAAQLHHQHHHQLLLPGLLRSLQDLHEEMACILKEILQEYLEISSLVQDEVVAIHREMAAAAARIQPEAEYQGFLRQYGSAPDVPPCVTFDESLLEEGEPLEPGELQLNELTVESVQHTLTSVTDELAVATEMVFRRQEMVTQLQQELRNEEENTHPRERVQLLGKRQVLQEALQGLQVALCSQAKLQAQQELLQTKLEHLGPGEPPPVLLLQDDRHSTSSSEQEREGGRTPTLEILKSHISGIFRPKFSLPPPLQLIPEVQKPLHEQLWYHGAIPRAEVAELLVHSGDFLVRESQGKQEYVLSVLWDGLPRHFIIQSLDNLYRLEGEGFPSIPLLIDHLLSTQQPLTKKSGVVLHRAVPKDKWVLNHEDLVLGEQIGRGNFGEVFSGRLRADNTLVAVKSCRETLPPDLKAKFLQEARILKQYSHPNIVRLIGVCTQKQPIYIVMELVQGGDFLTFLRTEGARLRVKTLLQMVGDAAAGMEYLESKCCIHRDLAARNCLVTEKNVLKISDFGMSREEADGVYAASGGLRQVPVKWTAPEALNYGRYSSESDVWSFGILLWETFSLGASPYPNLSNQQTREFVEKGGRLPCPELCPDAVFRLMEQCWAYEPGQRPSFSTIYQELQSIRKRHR

As for `Cn1c2ccccc2c2c3c(c4c5ccccc5n(CCC#N)c4c21)CNC3=O`, the residual activity in [1] amounted to 4%; in assay [2], 41%; in assay [3], 47%; in assay [4], 4%; in assay [5], 4%; in [6] it was 0%. The residual activity in assay [7] came to 0%; in [8], 2%; in assay [9], 3%; in assay [10], 14%; in assay [11], 5%; in assay [12] it was 47%. Further, the residual activity is 58% in assay [13]; 2% in assay [14]; 1% in assay [15]; 75% in [16]; 16% in assay [17].

`Fc1ccc(-c2nc3n(c2-c2ccncc2)CCS3)cc1`: the residual activity worked out at 97% in assay [3]; 98% in assay [6]; 82% in assay [7]; 89% in assay [8]; 43% in assay [9]; 90% in [10]. Also, the residual activity in assay [11] turned out to be 84%; in assay [12], 92%; in assay [13], 83%; in assay [15], 83%.

`O=C1NC(=O)c2c1c1c3ccccc3[nH]c1n1cncc21`: the residual activity in assay [18] turned out to be 79%; in assay [19], 56%; in assay [2] it was 75%; in assay [3], 45%; in [4], 16%; in [5], 3%. For the same compound, the residual activity turned out to be 18% in assay [6]; 5% in [7]; 0% in assay [8]; 2% in assay [9]; 26% in [10]; 23% in assay [11]. Also, the residual activity in assay [12] came to 51%; in [13], 42%; in assay [14] it was 58%; in assay [15], 53%; in assay [16], 70%; in [20] it was 75%. Also, the residual activity in assay [17] came to 84%.

Consider `O=c1cc(N2CCOCC2)oc2c(-c3ccccc3)cccc12`, for which the residual activity in assay [9] came to 72%; in [10], 66%; in assay [11] it was 62%; in assay [15], 70%; in [20], 77%.

As to `O=C(Nc1ccc(Cl)cc1)c1ccccc1NCc1ccncc1`, the residual activity was 101% in [1]; 0% in [4]; 2% in assay [5]; 65% in assay [7]; 0% in assay [8]; 0% in assay [9]. In addition, the residual activity is 1% in [10]; 0% in assay [11]; 102% in [12]; 70% in assay [13]; 58% in [15].

`c1ccc(-c2cnc(Nc3ccc(OCCN4CCCC4)cc3)s2)cc1`: the residual activity in [18] stood at 123%; in [19], 59%; in assay [2], 63%; in assay [3], 11%; in assay [4], 4%; in [5], 0%. Further, the residual activity in [6] turned out to be 4%; in assay [7] it was 0%; in assay [8] it was 2%; in assay [9], 1%; in assay [10] it was 1%; in assay [11], 1%. Further, the residual activity stood at 55% in assay [12]; 13% in [13]; 100% in assay [14]; 39% in [15]; 105% in assay [16]; 105% in assay [17].

For the compound `O=C1NC(=O)C(c2cn(CCCn3ccnc3)c3ccccc23)=C1Nc1ccccc1`, the residual activity in assay [1] is 52%; in assay [3] it was 59%; in assay [4], 51%; in assay [5], 11%; in [6] it was 14%; in [7], 0%. Also, the residual activity in assay [8] is 58%; in assay [9], 9%; in assay [10], 66%; in [11] it was 40%; in [14] it was 54%; in [15], 13%. The residual activity in [16] was determined as 30%; in [20] it was 59%; in [17], 75%.

Regarding `O=C(NC(NC(=S)Nc1ccc(F)c([N+](=O)[O-])c1)C(Cl)(Cl)Cl)C(c1ccccc1)c1ccccc1` (stereo not given), the residual activity in assay [1] came out at 103%; in assay [6], 99%; in [7], 82%; in assay [8], 93%; in assay [9] it was 76%; in assay [10], 89%. In addition, the residual activity in assay [11] came to 71%; in [12] it was 104%; in assay [13], 58%; in [14], 88%; in assay [15] it was 74%; in assay [16], 100%. Moreover, the residual activity in assay [20] came to 87%; in assay [17] it was 86%.

Regarding `CCN1/C(=C/C(C)=O)Sc2ccc(OC)cc21`, the residual activity in assay [3] was 73%; in assay [5] it was 81%; in assay [6], 64%; in assay [7], 39%; in [9] it was 65%; in assay [10], 81%. Besides, the residual activity amounted to 66% in assay [11]; 80% in assay [12]; 74% in assay [14]; 55% in assay [15]; 79% in [20].
